Measured values reported in PubChem BioAssay (Tox21).
“And” between values parts separate entries of the source, which are not always exact repeats. Equal entries are not always repeated. Records with an inconclusive call do not appear. Entries that show only a call come without a potency. A structure can be active in one record and inactive in another. The source made the active and inactive calls. Unless noted, the call rests on the fitted dose curve; in most records, active means well fitted curve in the direction sought with a large enough effect in the repeat runs; inconclusive means weak or mixed curves; inactive means no such curve, though single readings can be large; an effect the other way counts as inactive or inconclusive.

Experiments:
[1] = qHTS assay for small molecule agonists of the p53 signaling pathway (AID 651631; calls by dose curve; further: nearly all actives have a fitted effect of over 15% in size)
Summary of the method: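 Testing took place in human colorectal HCT-116 cells with stable p53RE-driven beta-lactamase. After 16 h of compound exposure at 37 °C, a FRET substrate was added and fluorescence recorded 2 h later.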

[2] = qHTS assay for small molecules that induce genotoxicity in human embryonic kidney cells expressing luciferase-tagged ATAD5 (AID 651632); further: nearly all actives have a fitted effect of over 15% in size
Summary of the method: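 Reporter cells (HEK293T) express luciferase-tagged ATAD5, a protein that accumulates after DNA damage. Treat 16 hr at 37C/5% CO2, add Amplite, wait 30 min at RT, and read luminescence.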

[3] = qHTS assay for small molecule agonists of the p53 signaling pathway - cell viability (AID 651633; calls by dose curve; further: nearly all actives have a fitted effect of over 30% in size; further: potency means the concentration at half of the fitted maximal effect)
Summary of the method: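 p53RE-bla cells were treated with compound for 16 hours at 37 C. Cytotoxicity was then measured as CellTiter-Glo luminescence after 30 min at room temperature.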

[4] = qHTS assay for small molecules that induce genotoxicity in human embryonic kidney cells expressing luciferase-tagged ATAD5 - cell viability (AID 651634; calls by dose curve; further: nearly all actives have a fitted effect of over 25% in size; further: potency means the concentration at half of the fitted maximal effect)
Summary of the method: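 Seeding of 2,000 HEK293T ATAD5-luciferase cells per well preceded pin-tool compound transfer. Plates sat 15.5 hr at 37C under 5% CO2, then fluorescence was read after 30 min with CellTiter-Fluor.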

[5] = qHTS assay for small molecule disruptors of the mitochondrial membrane potential - cell viability (AID 720634; calls by dose curve; further: nearly all actives have a fitted effect of over 20% in size; further: potency means the concentration at half of the fitted maximal effect)
Summary of the method: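 Measuring cytotoxicity alongside mitochondrial potential, the screen quantified ATP by luminescence in HepG2 cells after 1 hr compound incubation and a 30 min room-temperature CellTiter-Glo step.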

[6] = qHTS assay for small molecule disruptors of the mitochondrial membrane potential (AID 720635); further: potency means the concentration at half of the fitted maximal effect
Summary of the method: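 HepG2 cells exposed to compound 1 hr at 37C, then Mito-MPS dye 30 min. Ratio read of aggregate (540/590 nm) versus monomer (490/535 nm) fluorescence.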

[7] = qHTS assay to test for compound auto fluorescence at 590 nm (red) in HepG2 cells (AID 720674)
Summary of the method: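 Seeding: 2,000 HepG2 cells/well, MEM/10% FBS, overnight 37 C. Dosing: compound vs DMSO. Incubation: 1 hr, 37 C, 5% CO2. Read: fluorescence 540 ex/590 em, Rose Bengal sodium as red reference.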

[8] = qHTS assay to test for compound auto fluorescence at 535 nm (green) in HepG2 cells (AID 720675)
[9] = qHTS assay to test for compound auto fluorescence at 460 nm (blue) in HEK293 cells (AID 720678)
Summary of the method: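 Blue read-out at excitation 405 nm and emission 460 nm follows overnight compound exposure of HEK293 cells at 37C in 5% CO2. Activity is given as auto fluorescence equivalency to triamterene.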

[10] = qHTS assay to test for compound auto fluorescence at 590 nm (red) in HEK293 cells (AID 720679)
Summary of the method: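 Red channel, Ex/Em 540/590nm; signal expressed as equivalency to Rose Bengal sodium. HEK293, 2,000 cells/well, 10% dialyzed FBS; 23 nL compound pinned after 4-5 hr attachment; overnight 37C/5% CO2 before reading.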

[11] = qHTS assay to test for compound auto fluorescence at 535 nm (green) in HEK293 cells (AID 720680)
[12] = qHTS assay to test for compound auto fluorescence at 460 nm (blue) in HEK293 cell free culture (AID 720681)
Summary of the method: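 Compounds were added to cell-free DMEM with 10% FBS and fluorescence read directly. The blue channel used 405 nm excitation and 460 nm emission, with triamterene as the reference fluorophore.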

[13] = qHTS assay to test for compound auto fluorescence at 535 nm (green) in HEK293 cell free culture (AID 720682)
Summary of the method: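 DMEM + 10% FBS, cell-free; cpd or DMSO pinned in; Ex485/Em535 read; output as fluorescein-equivalent signal.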

[14] = qHTS assay to test for compound auto fluorescence at 590 nm (red) in HEK293 cell free culture (AID 720683)
Summary of the method: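 Cell-free wells of DMEM with 10% FBS received compound, and intrinsic fluorescence was read at excitation/emission 540/590 nm. Values expressed as equivalence to Rose Bengal sodium.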

[15] = qHTS assay to test for compound auto fluorescence at 590 nm (red) in HepG2 cell free culture (AID 720684)
Summary of the method: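 Compounds are added to culture medium (MEM, 10% FBS) lacking cells, then fluorescence is read at excitation 540 nm, emission 590 nm, with Rose Bengal sodium as the equivalency standard.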

[16] = qHTS assay to test for compound auto fluorescence at 460 nm (blue) in HepG2 cell free culture (AID 720685)
Summary of the method: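 Compound (23 nL) or DMSO pinned into cell-free MEM with 10% FBS; blue fluorescence read at 405/460 nm excitation/emission, expressed as auto-fluorescence equivalency to triamterene.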

[17] = qHTS assay to test for compound auto fluorescence at 535 nm (green) in HepG2 cell free culture (AID 720686)
[18] = qHTS assay to test for compound auto fluorescence at 460 nm (blue) in HepG2 cells (AID 720687)
Summary of the method: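 HepG2 cells in MEM with 10% FBS, attached overnight at 37 C, were exposed to compound or DMSO for 1 hr at 37 C, 5% CO2. Blue fluorescence was read at 405/460 nm, with triamterene as reference fluorophore.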

[19] = molecular target: Glucocorticoid receptor (Homo sapiens) (UniProt P04150); assay: qHTS assay to identify small molecule agonists of the glucocorticoid receptor (GR) signaling pathway (AID 720691; active means well fitted activation curve with a large enough effect in the signal ratio in the repeat runs, not every such curve was filed as active; the % refers to the signal ratio)
Chain of Glucocorticoid receptor (Homo sapiens) (P04150 whole entry, looked up): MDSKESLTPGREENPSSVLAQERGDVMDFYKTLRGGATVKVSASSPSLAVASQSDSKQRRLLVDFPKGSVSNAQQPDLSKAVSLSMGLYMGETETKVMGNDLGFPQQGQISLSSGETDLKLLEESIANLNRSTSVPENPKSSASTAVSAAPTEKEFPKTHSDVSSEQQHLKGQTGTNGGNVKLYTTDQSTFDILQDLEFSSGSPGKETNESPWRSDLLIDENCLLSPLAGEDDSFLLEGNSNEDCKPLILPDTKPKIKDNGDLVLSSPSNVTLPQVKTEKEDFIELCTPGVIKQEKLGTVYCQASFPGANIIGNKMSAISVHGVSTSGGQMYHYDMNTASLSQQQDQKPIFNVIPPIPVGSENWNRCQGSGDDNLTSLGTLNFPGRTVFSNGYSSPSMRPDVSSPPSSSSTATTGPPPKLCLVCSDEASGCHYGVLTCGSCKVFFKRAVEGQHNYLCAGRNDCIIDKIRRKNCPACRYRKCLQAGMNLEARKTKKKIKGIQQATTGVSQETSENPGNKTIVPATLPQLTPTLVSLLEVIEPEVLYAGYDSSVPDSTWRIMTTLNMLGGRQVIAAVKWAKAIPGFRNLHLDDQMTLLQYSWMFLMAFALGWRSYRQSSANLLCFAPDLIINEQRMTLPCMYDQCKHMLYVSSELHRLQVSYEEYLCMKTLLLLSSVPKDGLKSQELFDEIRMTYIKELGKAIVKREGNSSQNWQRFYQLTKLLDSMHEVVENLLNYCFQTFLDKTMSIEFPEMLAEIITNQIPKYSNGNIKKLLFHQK
Summary of the method: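 Reporter read-out: fluorescence intensity following 2 h room-temperature LiveBLAzer B/G FRET substrate loading. Prior step: GR-bla HeLa cells held 4 h, then treated 18 h at 37 C.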

[20] = qHTS assay to identify small molecule antagonists of the glucocorticoid receptor (GR) signaling pathway - cell viability counter screen (AID 720693); further: nearly all actives have a fitted effect of over 55% in size; further: potency means the concentration at half of the fitted maximal effect

Structure (SMILES)	Potency [1]	outcome [2]	Potency [3]	Potency [4]	Potency [5]	Potency [6]	outcome [7]	outcome [8]	outcome [9]	outcome [10]	outcome [11]	outcome [12]	outcome [13]	outcome [14]	outcome [15]	outcome [16]	outcome [17]	outcome [18]	outcome [19]	Potency [20]
COc1ccc(N)cc1	inactive	inactive	inactive	inactive	inactive	inactive	inactive	inactive	inactive	inactive	inactive	inactive	inactive	inactive	inactive	inactive	inactive	inactive	inactive	inactive
Nc1ccc(-c2ccc(N)cc2)cc1	inactive	inactive	inactive	inactive	inactive	–	inactive	inactive	inactive	inactive	inactive	inactive	inactive	inactive	inactive	inactive	inactive	inactive	inactive	inactive
CCCCCCCCCCCCCCCCn1cc[n+](C)c1	inactive	inactive	27.9 µM (active) and 69.2 µM (active) and 30.7 µM (active)	–	–	17.6 µM (active) and inactive and 17.4 µM (active)	inactive	inactive	inactive	inactive	inactive	inactive	inactive	inactive	inactive	inactive	inactive	inactive	inactive	–
COCC(=O)N(c1c(C)cccc1C)C(C)C(=O)OC (stereo not given)	inactive	inactive	inactive	inactive	inactive	inactive	inactive	inactive	inactive	inactive	inactive	inactive	inactive	inactive	inactive	inactive	inactive	inactive	–	inactive
COP(=O)(OC)OC=C(Cl)Cl	–	inactive	inactive	inactive	inactive	inactive	inactive	inactive	inactive	inactive	inactive	inactive	inactive	inactive	inactive	inactive	inactive	inactive	–	inactive
O=c1[nH]c(=O)n(Cl)c(=O)n1Cl	–	inactive	–	inactive	inactive	inactive	inactive	inactive	inactive	inactive	inactive	inactive	inactive	inactive	inactive	inactive	inactive	inactive	inactive	inactive
CCC[N+]1(C)CCCCC1	–	inactive	inactive	inactive	inactive	inactive	inactive	inactive	inactive	inactive	inactive	inactive	inactive	inactive	inactive	inactive	inactive	inactive	–	inactive
O=[N+]([O-])O	–	–	–	inactive	–	–	inactive	inactive	inactive	inactive	inactive	inactive	inactive	inactive	inactive	inactive	inactive	inactive	inactive	inactive
CCCC[n+]1ccccc1	–	inactive	inactive	inactive	inactive	inactive	inactive	inactive	inactive	inactive	inactive	inactive	inactive	inactive	inactive	inactive	inactive	inactive	–	inactive
CC[N+](CC)(CC)CC	–	–	inactive	inactive	inactive	inactive	inactive	inactive	inactive	inactive	inactive	inactive	inactive	inactive	inactive	inactive	inactive	inactive	inactive	inactive
CN(C)[C@@H]1C(=O)C(C(N)=O)=C(O)[C@@]2(O)C(=O)C3=C(O)c4c(O)cccc4[C@@](C)(O)[C@H]3[C@H](O)[C@@H]12	–	–	–	inactive	inactive	inactive and 34.4 µM (active)	inactive	inactive	inactive	inactive	inactive	inactive	inactive	inactive	inactive	inactive	inactive	inactive	–	inactive
COc1ccccc1N	–	inactive	inactive	inactive	inactive	inactive	inactive	inactive	inactive	inactive	inactive	inactive	inactive	inactive	inactive	inactive	inactive	inactive	–	inactive
CC(Cl)(Cl)C(=O)O	–	inactive	–	inactive	inactive	inactive	inactive	inactive	inactive	inactive	inactive	inactive	inactive	inactive	inactive	inactive	inactive	inactive	inactive	inactive
CCCC[N+]1(C)CCCCC1	–	inactive	inactive	inactive	inactive	inactive	inactive	inactive	inactive	inactive	inactive	inactive	inactive	inactive	inactive	inactive	inactive	inactive	–	inactive
CCCCCCCCn1cc[n+](C)c1	–	inactive	inactive	inactive	inactive	–	inactive	inactive	inactive	inactive	inactive	inactive	inactive	inactive	inactive	inactive	inactive	inactive	–	inactive
O=C(O)CCl	–	–	inactive	inactive	inactive	inactive	inactive	inactive	inactive	inactive	inactive	inactive	inactive	inactive	inactive	inactive	inactive	inactive	inactive	inactive

Structure (SMILES)	Potency [1]	outcome [2]	Potency [3]	Potency [4]	Potency [5]	Potency [6]	outcome [7]	outcome [8]	outcome [9]	outcome [10]	outcome [11]	outcome [12]	outcome [13]	outcome [14]	outcome [15]	outcome [16]	outcome [17]	outcome [18]	outcome [19]	Potency [20]
O=c1nc(O)n(Cl)c(=O)n1Cl	–	inactive	–	inactive	inactive	inactive	inactive	inactive	inactive	inactive	inactive	inactive	inactive	inactive	inactive	inactive	inactive	inactive	inactive	inactive
CCCCCCCCCCn1cc[n+](C)c1	–	inactive	inactive	inactive	inactive	–	inactive	inactive	inactive	inactive	inactive	inactive	inactive	inactive	inactive	inactive	inactive	inactive	inactive	49.5 µM (active) and 40 µM (active) and 48.9 µM (active)
CCCCCCCCCCCCOS(=O)(=O)O	–	inactive	–	inactive	inactive	inactive	inactive	inactive	inactive	inactive	inactive	inactive	inactive	inactive	inactive	inactive	inactive	inactive	inactive	inactive
CCCCCC[n+]1ccccc1	–	inactive	inactive	inactive	inactive	61.7 µM (active) and inactive	inactive	inactive	inactive	inactive	inactive	inactive	inactive	inactive	inactive	inactive	inactive	inactive	–	inactive
CCCC[n+]1ccc(C)cc1	–	inactive	inactive	inactive	inactive and 48.3 µM (active)	–	inactive	inactive	inactive	inactive	inactive	inactive	inactive	inactive	inactive	inactive	inactive	inactive	–	inactive
CCCCCCn1cc[n+](C)c1	–	inactive	inactive	inactive	inactive	11 µM (active) and 24.5 µM (active) and 22.2 µM (active)	inactive	inactive	inactive	inactive	inactive	inactive	inactive	inactive	inactive	inactive	inactive	inactive	–	inactive
CCCC[n+]1ccccc1C	–	inactive	inactive	inactive	inactive	inactive	inactive	inactive	inactive	inactive	inactive	inactive	inactive	inactive	inactive	inactive	inactive	inactive	–	inactive
CCCCn1cc[n+](C)c1C	–	inactive	inactive	inactive	inactive	inactive	inactive	inactive	inactive	inactive	inactive	inactive	inactive	inactive	inactive	inactive	inactive	inactive	–	inactive
C=CCOC(Cn1ccnc1)c1ccc(Cl)cc1Cl (stereo not given)	–	inactive	inactive	inactive	inactive	–	inactive	inactive	inactive	inactive	inactive	inactive	inactive	inactive	inactive	inactive	inactive	inactive	inactive	inactive
CCCCn1cc[n+](C)c1	–	–	–	inactive	inactive	inactive	inactive	inactive	inactive	inactive	inactive	inactive	inactive	inactive	inactive	inactive	inactive	inactive	–	inactive
CCCCCCCCCCCCCC[P+](CCCCCC)(CCCCCC)CCCCCC	–	inactive	15.4 µM (active) and 19.5 µM (active) and inactive	27.4 µM (active) and 24.5 µM (active)	30.8 µM (active) and 24.5 µM (active) and 1.72 µM (active)	434 nM (active) and 616 nM (active) and 273 nM (active)	inactive	inactive	inactive	inactive	inactive	inactive	inactive	inactive	inactive	inactive	inactive	inactive	inactive	12.4 µM (active) and 11.1 µM (active)
CCCCCCCCCCCCn1cc[n+](C)c1	–	inactive	–	–	154 nM (active) and inactive	–	inactive	inactive	inactive	inactive	inactive	inactive	inactive	inactive	inactive	inactive	inactive	inactive	inactive	–
O=S(=O)(O)O	–	–	–	inactive	inactive	inactive	inactive	inactive	inactive	inactive	inactive	inactive	inactive	inactive	inactive	inactive	inactive	inactive	–	inactive
O=C(O)c1ccccc1O	–	–	–	inactive	–	–	–	–	–	–	–	–	inactive	–	–	–	–	–	–	inactive
Oc1cccc2cccnc12	–	–	–	inactive	inactive	–	inactive	inactive	inactive	inactive	inactive	inactive	inactive	inactive	inactive	inactive	inactive	inactive	–	inactive
CC(=O)O	–	–	inactive	inactive	–	–	inactive	inactive	inactive	inactive	inactive	inactive	inactive	inactive	inactive	inactive	inactive	inactive	–	inactive
